Laboratory results reported in the supplement of paper PMC7411054.
Counter-ions that a name gives are not always drawn.

Columns and labels:
Settings in all cases: treatment time: 24 h
A549-ACTB-RAB5A [1] = assay: lowest phenotypically active concentration; higher = less potent
Method in brief: (§1)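 Each of fifteen gene-edited A549, HepG2 and WPMY1 reporter lines, marked with BFP for segmentation and GFP and RFP/FusionRed, was treated in four wells at 0.3, 1, 3 or 9 µM for 24 h prior to live imaging. Normalisation of per-well live-cell features used solvent control wells. Deviation needed ≥3 of 4 wells beyond the 95th percentile of control Euclidean distances, and reproducibility needed a median replicate Pearson correlation above the 95th percentile of non-replicates. Both were required for phenotypic activity.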

A549-CANX-COX4 [2] = assay: as above
Method in brief: as §1

A549-GM130-SQSTM1 [3] = assay: as above
Method in brief: as §1

A549-TUBA1B-RELA [4] = assay: as above
Method in brief: as §1

HepG2-ACTB-RAB5A [5] = assay: as above
Method in brief: as §1

A549-ACTB-RAB5A [6] = assay: phenotypically active (imaging signature differs from DMSO and reproducible) at any of 0.3-9 uM (binary (1 = active, 0 = inactive)); higher = active
Method in brief: as §1

A549-CANX-COX4 [7] = assay: as above
Method in brief: as §1

A549-GM130-SQSTM1 [8] = assay: as above
Method in brief: as §1

A549-TP53BP1-CLTA = assay: as above
Method in brief: as §1

A549-TUBA1B-RELA [9] = assay: as above
Method in brief: as §1

HepG2-ACTB-RAB5A [10] = assay: as above
Method in brief: as §1

HepG2-CANX-COX4 = assay: as above
Method in brief: as §1

HepG2-GM130-SQSTM1 = assay: as above
Method in brief: as §1

HepG2-TP53BP1-CLTA = assay: as above
Method in brief: as §1

HepG2-TUBA1B-RELA = assay: as above
Method in brief: as §1

WPMY1-ACTB-RAB5A = assay: as above
Method in brief: as §1

WPMY1-CANX-COX4 = assay: as above
Method in brief: as §1

WPMY1-GM130-SQSTM1 = assay: as above
Method in brief: as §1

WPMY1-TP53BP1-CLTA = assay: as above
Method in brief: as §1

WPMY1-TUBA1B-RELA = assay: as above
Method in brief: as §1

Row | Structure (SMILES) | lowest phenotypically active concentration (A549-ACTB-RAB5A [1]) [µM] | lowest phenotypically active concentration (A549-CANX-COX4 [2]) [µM] | lowest phenotypically active concentration (A549-GM130-SQSTM1 [3]) [µM] | lowest phenotypically active concentration (A549-TUBA1B-RELA [4]) [µM] | lowest phenotypically active concentration (HepG2-ACTB-RAB5A [5]) [µM] | phenotypically active (A549-ACTB-RAB5A [6]) | phenotypically active (A549-CANX-COX4 [7]) | phenotypically active (A549-GM130-SQSTM1 [8]) | phenotypically active (A549-TP53BP1-CLTA) | phenotypically active (A549-TUBA1B-RELA [9]) | phenotypically active (HepG2-ACTB-RAB5A [10]) | phenotypically active (HepG2-CANX-COX4) | phenotypically active (HepG2-GM130-SQSTM1) | phenotypically active (HepG2-TP53BP1-CLTA) | phenotypically active (HepG2-TUBA1B-RELA) | phenotypically active (WPMY1-ACTB-RAB5A) | phenotypically active (WPMY1-CANX-COX4) | phenotypically active (WPMY1-GM130-SQSTM1) | phenotypically active (WPMY1-TP53BP1-CLTA) | phenotypically active (WPMY1-TUBA1B-RELA)
1 | CC1=C(C(=O)Nc2cc3cn[nH]c3cc2F)C(c2ccc(C(F)(F)F)cc2)CC(=O)N1 (stereo not given) | ≤ 0.3 | 1 | 1 | ≤ 0.3 | ≤ 0.3 | 1 (active) | 1 (active) | 1 (active) | 1 (active) | 1 (active) | 1 (active) | 1 (active) | 1 (active) | 1 (active) | 1 (active) | 1 (active) | 1 (active) | 1 (active) | 1 (active) | 1 (active)
2 | CC(=O)NCC(=O)N1[C@@H]2CC[C@H]1c1ccc(Nc3ncc(C(F)(F)F)c(NC4CCC4)n3)cc12 | ≤ 0.3 | ≤ 0.3 | ≤ 0.3 | ≤ 0.3 | ≤ 0.3 | 1 (active) | 1 (active) | 1 (active) | 1 (active) | 1 (active) | 1 (active) | 1 (active) | 1 (active) | 1 (active) | 1 (active) | 1 (active) | 1 (active) | 1 (active) | 1 (active) | 1 (active)
3 | Fc1ccccc1CNCc1ccc(-c2ccnc3[nH]ccc23)cc1 [OXA 06 dihydrochloride] | ≤ 0.3 | 1 | 3 | 1 | 1 | 1 (active) | 1 (active) | 1 (active) | 1 (active) | 1 (active) | 1 (active) | 1 (active) | 1 (active) | 1 (active) | 1 (active) | 1 (active) | 1 (active) | 1 (active) | 1 (active) | 1 (active)
4 | COc1cc(C(=O)NC2CCN(C)CC2)c(F)cc1Nc1ncc2c(n1)N(C1CCCC1)CC(F)(F)C(=O)N2C [TAK 960 hydrochloride] | ≤ 0.3 | ≤ 0.3 | ≤ 0.3 | ≤ 0.3 | ≤ 0.3 | 1 (active) | 1 (active) | 1 (active) | 1 (active) | 1 (active) | 1 (active) | 1 (active) | 1 (active) | 1 (active) | 1 (active) | 1 (active) | 1 (active) | 1 (active) | 1 (active) | 1 (active)
5 | Nc1ncn([C@@H]2O[C@H](CO)[C@@H](O)[C@H]2O)c(=O)n1 [5-Azacytidine] | 1 | 3 | 1 | 9 | ≤ 0.3 | 1 (active) | 1 (active) | 1 (active) | 1 (active) | 1 (active) | 1 (active) | 1 (active) | 1 (active) | 1 (active) | 1 (active) | 1 (active) | 1 (active) | 1 (active) | 1 (active) | 1 (active)
6 | CC1(C)CC(=O)C2=C(C1)NC(=S)NC2c1cccc(O)c1 (stereo not given) [Dimethylenastron] | 1 | 3 | 1 | 1 | 1 | 1 (active) | 1 (active) | 1 (active) | 1 (active) | 1 (active) | 1 (active) | 1 (active) | 1 (active) | 1 (active) | 1 (active) | 1 (active) | 1 (active) | 1 (active) | 1 (active) | 1 (active)
7 | O=C(CCCCCN1C(=O)c2cccc3cccc(c23)C1=O)NO [Scriptaid] | ≤ 0.3 | 1 | ≤ 0.3 | ≤ 0.3 | ≤ 0.3 | 1 (active) | 1 (active) | 1 (active) | 1 (active) | 1 (active) | 1 (active) | 1 (active) | 1 (active) | 1 (active) | 1 (active) | 1 (active) | 1 (active) | 1 (active) | 1 (active) | 1 (active)
8 | COc1ccc2cc1Oc1ccc(cc1)C[C@H]1c3cc(c(OC)cc3CCN1C)Oc1c(OC)c(OC)cc3c1[C@H](C2)N(C)CC3 [Tetrandrine] | ≤ 0.3 | 1 | ≤ 0.3 | ≤ 0.3 | 1 | 1 (active) | 1 (active) | 1 (active) | 1 (active) | 1 (active) | 1 (active) | 1 (active) | 1 (active) | 1 (active) | 1 (active) | 1 (active) | 1 (active) | 1 (active) | 1 (active) | 1 (active)
9 | CC[C@@H]1C(=O)N(C)c2cnc(Nc3ccc(C(=O)NC4CCN(C)CC4)cc3OC)nc2N1C1CCCC1 | ≤ 0.3 | ≤ 0.3 | 1 | ≤ 0.3 | ≤ 0.3 | 1 (active) | 1 (active) | 1 (active) | 1 (active) | 1 (active) | 1 (active) | 1 (active) | 1 (active) | 1 (active) | 1 (active) | 1 (active) | 1 (active) | 1 (active) | 1 (active) | 1 (active)
10 | Nc1cccc(-c2cc3c(Oc4cccc(O)c4)ncnc3[nH]2)c1 | 1 | 1 | 9 | 1 | 1 | 1 (active) | 1 (active) | 1 (active) | 1 (active) | 1 (active) | 1 (active) | 1 (active) | 1 (active) | 1 (active) | 1 (active) | 1 (active) | 1 (active) | 1 (active) | 1 (active) | 1 (active)
11 | COc1cc(N2CCN(C)CC2)ccc1Nc1nccc(-c2cn(C)c3cnccc23)n1 | 1 | 9 | 3 | 1 | 3 | 1 (active) | 1 (active) | 1 (active) | 1 (active) | 1 (active) | 1 (active) | 1 (active) | 1 (active) | 1 (active) | 1 (active) | 1 (active) | 1 (active) | 1 (active) | 1 (active) | 1 (active)
12 | NC1(C(=O)N[C@@H](CCO)c2ccc(Cl)cc2)CCN(c2ncnc3[nH]ccc23)CC1 | ≤ 0.3 | 1 | 1 | 3 | 3 | 1 (active) | 1 (active) | 1 (active) | 1 (active) | 1 (active) | 1 (active) | 1 (active) | 1 (active) | 1 (active) | 1 (active) | 1 (active) | 1 (active) | 1 (active) | 1 (active) | 1 (active)
13 | C[C@@H](Oc1cc(-n2cnc3ccc(CN4CCN(C)CC4)cc32)sc1C(N)=O)c1ccccc1C(F)(F)F | ≤ 0.3 | ≤ 0.3 | ≤ 0.3 | ≤ 0.3 | ≤ 0.3 | 1 (active) | 1 (active) | 1 (active) | 1 (active) | 1 (active) | 1 (active) | 1 (active) | 1 (active) | 1 (active) | 1 (active) | 1 (active) | 1 (active) | 1 (active) | 1 (active) | 1 (active)
14 | COc1cc(N2CCC(N3CCN(C)CC3)CC2)ccc1Nc1ncnc(Nc2ccccc2S(=O)(=O)C(C)C)n1 | 3 | 9 | 3 | 9 | 9 | 1 (active) | 1 (active) | 1 (active) | 1 (active) | 1 (active) | 1 (active) | 1 (active) | 1 (active) | 1 (active) | 1 (active) | 1 (active) | 1 (active) | 1 (active) | 1 (active) | 1 (active)
15 | CC(C)(C)c1cnc(CSc2cnc(NC(=O)C3CCNCC3)s2)o1 | ≤ 0.3 | ≤ 0.3 | ≤ 0.3 | ≤ 0.3 | ≤ 0.3 | 1 (active) | 1 (active) | 1 (active) | 1 (active) | 1 (active) | 1 (active) | 1 (active) | 1 (active) | 1 (active) | 1 (active) | 1 (active) | 1 (active) | 1 (active) | 1 (active) | 1 (active)
16 | Oc1cccc(-c2nc(N3CCOCC3)c3oc4ncccc4c3n2)c1 [PI 103 hydrochloride] | ≤ 0.3 | ≤ 0.3 | ≤ 0.3 | ≤ 0.3 | ≤ 0.3 | 1 (active) | 1 (active) | 1 (active) | 1 (active) | 1 (active) | 1 (active) | 1 (active) | 1 (active) | 1 (active) | 1 (active) | 1 (active) | 1 (active) | 1 (active) | 1 (active) | 1 (active)
17 | Cc1cc(Nc2cc(C)c(C#N)c(NC(C)CCCC(C)(C)O)n2)n[nH]1 (stereo not given) [TC-A 2317 hydrochloride] | 1 | 1 | 1 | 1 | 1 | 1 (active) | 1 (active) | 1 (active) | 1 (active) | 1 (active) | 1 (active) | 1 (active) | 1 (active) | 1 (active) | 1 (active) | 1 (active) | 1 (active) | 1 (active) | 1 (active) | 1 (active)
18 | CN(C)CC(=O)N1CCC[C@@H](n2nc(-c3ccc(Oc4ccccc4)cc3)c3c(N)ncnc32)C1 | 1 | 9 | 1 | 1 | 1 | 1 (active) | 1 (active) | 1 (active) | 1 (active) | 1 (active) | 1 (active) | 1 (active) | 1 (active) | 1 (active) | 1 (active) | 1 (active) | 1 (active) | 1 (active) | 1 (active) | 1 (active)
19 | COc1ccc(C[C@H](N)C(=O)N[C@H]2[C@@H](O)[C@H](n3cnc4c(N(C)C)ncnc43)O[C@@H]2CO)cc1 [Puromycin dihydrochloride] | ≤ 0.3 | 1 | 1 | 1 | ≤ 0.3 | 1 (active) | 1 (active) | 1 (active) | 1 (active) | 1 (active) | 1 (active) | 1 (active) | 1 (active) | 1 (active) | 1 (active) | 1 (active) | 1 (active) | 1 (active) | 1 (active) | 1 (active)
20 | O=C(Nc1c[nH]nc1-c1nc2cc(CN3CCOCC3)ccc2[nH]1)NC1CC1 | ≤ 0.3 | ≤ 0.3 | ≤ 0.3 | ≤ 0.3 | ≤ 0.3 | 1 (active) | 1 (active) | 1 (active) | 1 (active) | 1 (active) | 1 (active) | 1 (active) | 1 (active) | 1 (active) | 1 (active) | 1 (active) | 1 (active) | 1 (active) | 1 (active) | 1 (active)
21 | CO[C@@H]1[C@H](N(C)C(=O)c2ccccc2)C[C@H]2O[C@]1(C)n1c3ccccc3c3c4c(c5c6ccccc6n2c5c31)C(=O)NC4 | ≤ 0.3 | ≤ 0.3 | ≤ 0.3 | ≤ 0.3 | ≤ 0.3 | 1 (active) | 1 (active) | 1 (active) | 1 (active) | 1 (active) | 1 (active) | 1 (active) | 1 (active) | 1 (active) | 1 (active) | 1 (active) | 1 (active) | 1 (active) | 1 (active) | 1 (active)
